Results published in PubChem BioAssay (Tox21).
Values joined by “and” are separate entries in the source; they are usually repeats but may differ in a detail not shown here. Equal values may be shown once. Inconclusive results are not listed. A call without a number means that no potency is given here. Some compounds were tested as several samples or in several runs, with calls that do not always agree. Active and inactive are the calls of the source. Unless noted, calls come from the whole dose curve; as a rule, active = well fitted curve in the direction sought with a large enough effect in the repeat runs; inconclusive = weak or mixed curves; inactive = no such curve, though single readings can be large; an effect the other way counts as inactive or inconclusive.

How the values were obtained:
[1] = A CellTox Green Cytotoxicity Assay to monitor cytotoxicity in HepG2 cells - 8 hour (AID 1224890); note: nearly all actives have a fitted effect of over 45% in size; note: potency is the fitted concentration of half-maximal effect
Outline: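 HepG2 cells, 600/well, preincubated 5 h with CellTox Green dye, then exposed to Tox21 compounds in DMSO at 37 C for up to 40 h. Dead-cell DNA fluorescence read at the indicated time point.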

[2] = qHTS assay to identify small molecule antagonists of the estrogen receptor alpha (ER-alpha) signaling pathway using the BG1 cell line in the presence of 0.1 nM 17-beta-estradiol - cell viability counter screen (AID 1259241); note: nearly all actives have a fitted effect of over 40% in size; note: potency is the fitted concentration of half-maximal effect
Outline: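 Cytotoxicity counter-screen: live-cell protease activity measured by fluorescence (30 min reagent step) in the same wells. Cells were VM7Luc4E2 with endogenous ER-alpha and ERE-driven luciferase, treated 22 hr at 37C alongside 0.1 nM 17beta-estradiol final.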

[3] = biological target: Estrogen receptor (Homo sapiens) (UniProt P03372); test: qHTS assay to identify small molecule antagonists of the estrogen receptor alpha (ER-alpha) signaling pathway using the BG1 cell line in the presence of 0.1 nM 17-beta-estradiol (AID 1259244); note: nearly all actives have a fitted effect of over 50% in size; note: potency is the fitted concentration of half-maximal effect
Outline: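 VM7Luc4E2 cells (endogenous full-length ER-alpha, 4×ERE-luciferase), kept 5 days in phenol red-free, charcoal-stripped FBS medium; 4,000 cells/well. Compounds added with 0.1 nM (final) 17beta-estradiol, 22 hr at 37C; luminescence read with ONE-Glo after 30 min.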

[4] = qHTS assay to identify small molecule HDAC inhibitors (AID 1259364); note: nearly all actives have a fitted effect of over 45% in size; note: potency is the fitted concentration of half-maximal effect
Outline: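 Wild-type HCT-116 cells, plated overnight at 37 C, exposed to compounds 2 hr at 37 C; luminogenic HDAC-Glo substrate then added 30 min at room temperature. Luminescence reports relative endogenous class I/II HDAC activity.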

[5] = qHTS assay to identify small molecule HDAC inhibitors - cell viability counter screen (AID 1259365); note: series mostly up to about 92 µM; nearly all actives have a fitted effect of over 50% in size
Outline: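 CellTiter-Glo luminescence (30 min, room temperature) reported viability after a 2 h compound exposure at 37 C. Cells: wild-type HCT-116, 1,500 per well, seeded the night before.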

[6] = qHTS assay to identify small molecule agonists of the sonic hedgehog signaling (Shh) pathway - cell viability counter screen (AID 1259366); note: nearly all actives have a fitted effect of over 50% in size; note: potency is the fitted concentration of half-maximal effect
Outline: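 Cytotoxicity counter screen: CellTiter-Fluor reagent added after 23 h compound exposure, then 1 h at 37C and fluorescence read. Cells were 3T3 Gli1-Luc, seeded 2,000 per well and dosed 4 h post-plating.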

[7] = qHTS assay to identify small molecule antagonists of the sonic hedgehog signaling (Shh) pathway - cell viability counter screen (AID 1259367); note: nearly all actives have a fitted effect of over 55% in size; note: potency is the fitted concentration of half-maximal effect
Outline: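 NIH/3T3-derived Gli1-Luc reporter cells (2,000 per well) rested 4 hr at 37 C, then received DMSO compounds plus conditioned medium. After 23 hr of treatment, CellTiter-Fluor was added for 1 hr at 37C and fluorescence read.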

[8] = qHTS assay to identify small molecule agonists of the sonic hedgehog signaling (Shh) pathway (AID 1259368; calls by dose curve; note: nearly all actives have a fitted effect of over 15% in size; note: potency is the fitted concentration of half-maximal effect)
Outline: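 NIH/3T3-derived 3T3Gli1-Luc cells with stably integrated Gli1-driven firefly luciferase, 2,000 cells/well, compounds added after 4 hr. Incubated 24 hr at 37C, 5% CO2; luminescence read after 30 min with luciferase reagent at room temperature.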

[9] = qHTS assay to identify small molecule antagonists of the sonic hedgehog signaling (Shh) pathway (AID 1259369; calls by dose curve; note: nearly all actives have a fitted effect of over 45% in size; note: potency is the fitted concentration of half-maximal effect)
Outline: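 NIH/3T3-derived Gli1-Luc reporter cells plated 4 h, dosed with compound, then stimulated with conditioned medium for 24 h at 37 C. Firefly luciferase luminescence read after 30 min with detection reagent at room temperature.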

[10] = biological target: Estrogen receptor beta (Homo sapiens) (UniProt Q92731); test: qHTS assay to identify small molecule agonists of the estrogen receptor beta (ER-beta) signaling pathway (AID 1259377; active = well fitted activation curve with a large enough effect in the signal ratio in the repeat runs, not every such curve was filed as active; the % refers to the signal ratio; note: potency is the fitted concentration of half-maximal effect)
Outline: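 Ratiometric beta-lactamase FRET read-out came after 2 h substrate loading at room temperature. It followed 16 h compound treatment at 37C of GripTite HEK293T cells carrying a UAS-bla reporter, plated in 2% charcoal-stripped FBS medium.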

[11] = biological target: Estrogen receptor beta (Homo sapiens) (UniProt Q92731); test: qHTS assay to identify small molecule antagonists of the estrogen receptor beta (ER-beta) signaling pathway (AID 1259378; active = well fitted inhibition curve with a large enough effect in the signal ratio in the repeat runs, not every such curve was filed as active; the % refers to the signal ratio; note: potency is the fitted concentration of half-maximal effect)
Outline: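 ER-beta-UAS-bla HEK293T (GripTite) cells in 2% charcoal-stripped FBS medium were preincubated 6 hr at 37C, dosed with compound, then stimulated with 1 nM E2 (final) for 16 hr; beta-lactamase reporter read by B/G FRET fluorescence after 2 hr substrate loading.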

[12] = qHTS assay to identify small molecule agonists of the androgen receptor (AR) signaling pathway in the presence of an antagonist - cell viability counter screen (AID 1259379); note: nearly all actives have a fitted effect of over 25% in size; note: potency is the fitted concentration of half-maximal effect
Outline: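 MDA-kb2 cells (MMTV-luciferase, AR/GR), 3,000/well, 5 h attachment, then 3.0 µM nilutamide (final) and compounds at 15 concentrations. Viability by CellTiter-Fluor fluorescence after 16 h at 37 °C, 0% CO2, in the reporter wells.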

[13] = qHTS assay to identify small molecule antagonists of the estrogen receptor beta (ER-beta) signaling pathway - cell viability counter screen (AID 1259382); note: nearly all actives have a fitted effect of over 55% in size; note: potency is the fitted concentration of half-maximal effect
Outline: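 ER-beta-UAS-bla HEK293T cells in 2% charcoal-stripped FBS medium, treated with compound plus 1 nM 17-beta-estradiol for 16 h at 37C. Viability read by CellTiter-Glo luminescence after 30 min at room temperature in the same wells.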

[14] = biological target: Estrogen receptor (Homo sapiens) (UniProt P03372); test: qHTS assay to identify small molecule agonists of the estrogen receptor alpha (ER-alpha) signaling pathway in the presence of an antagonist (AID 1259383; calls by dose curve; note: nearly all actives have a fitted effect of over 15% in size; note: potency is the fitted concentration of half-maximal effect; for activation: top concentration of the series differs between compounds)
Outline: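 VM7Luc4E2 cells express endogenous full-length ER-alpha with an ERE-luciferase reporter and were hormone-deprived for 5 days. Compounds at 15 concentrations were added with 10.0nM ICI-182,780 for 22hr at 37C. Luminescence was read with ONE-Glo.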

[15] = qHTS assay to identify small molecule agonists of the estrogen receptor beta (ER-beta) signaling pathway - cell viability counter screen (AID 1259380); note: nearly all actives have a fitted effect of over 30% in size; note: potency is the fitted concentration of half-maximal effect
Outline: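 ER-beta-UAS-bla HEK293T cells in medium with 2% charcoal-stripped FBS, pre-incubated 6 hr, then treated 16 hr at 37C. Cytotoxicity read in the same wells by CellTiter-Glo luminescence after 30 min at room temperature.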

[16] = qHTS assay to identify small molecule phospholipidosis (PLD) inducers (AID 1259344; active = well fitted curve in the direction sought with a large enough effect; an effect the other way counts as inactive or inconclusive)
Outline: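 HepG2 cells on collagen I, attached 4 h at 37 C, were co-treated with compound and LipidTOX Red dye for 24 h at 37 C, then fixed with paraformaldehyde plus Hoechst 33342 and imaged by high-content microscopy for phospholipid accumulation.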

[17] = qHTS assay to identify small molecule agonists or antagonists of the thyroid stimulating hormone receptor (TSHR) signaling pathway - wild type cell line counter screen (AID 1259384; calls by dose curve)
Outline: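 Wild-type HEK293 cells were plated 18 h at 37 C/5% CO2, pin-dosed with compound plus Ro20-1724 medium, held 30 min at room temperature, then given cAMP-d2 and anti-cAMP-cryptate; fluorescence was read after 1 h. Fifteen concentrations, triplicate.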

[18] = qHTS assay to identify small molecule antagonists of the androgen receptor (AR) signaling pathway using the MDA cell line in the presence of 0.5 nM R1881 - cell viability counter screen (AID 1259242); note: nearly all actives have a fitted effect of over 45% in size
Outline: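 MDA-kb2 cells (MMTV-luciferase, AR/GR responsive) were treated with compounds plus 0.5 nM R1881 (final) for 16 hr at 37C, 0% CO2. Viability was then read in the same wells as live-cell protease fluorescence (CellTiter-Fluor, 30 min).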

[19] = biological target: Androgen receptor (Homo sapiens) (UniProt P10275); test: qHTS assay to identify small molecule antagonists of the androgen receptor (AR) signaling pathway using the MDA cell line in the presence of 0.5 nM R1881 (AID 1259243); note: nearly all actives have a fitted effect of over 50% in size; note: potency is the fitted concentration of half-maximal effect
Outline: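 MDA-kb2 cells (MMTV-luciferase, responsive to AR and GR) at 3,000/well, rested 5 h at 37C, 0% CO2, then given compounds plus 0.5 nM R1881 (final) for 16 hr. Luciferase read with ONE-Glo after 30 min at room temperature.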

[20] = biological target: Androgen receptor (Homo sapiens) (UniProt P10275); test: qHTS assay to identify small molecule agonists of the androgen receptor (AR) signaling pathway in the presence of an antagonist (AID 1259381; calls by dose curve; note: nearly all actives have a fitted effect of over 15% in size; note: potency is the fitted concentration of half-maximal effect)
Outline: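 MDA-kb2 cells carrying MMTV-luciferase (AR/GR responsive), 3,000 cells/well, co-treated with 3.0 uM nilutamide final. Compounds at 15 concentrations, 16 hr at 37C without CO2. Luciferase luminescence read after 30 min with ONE-Glo.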

Chain of Androgen receptor (Homo sapiens) (P10275 whole entry, looked up): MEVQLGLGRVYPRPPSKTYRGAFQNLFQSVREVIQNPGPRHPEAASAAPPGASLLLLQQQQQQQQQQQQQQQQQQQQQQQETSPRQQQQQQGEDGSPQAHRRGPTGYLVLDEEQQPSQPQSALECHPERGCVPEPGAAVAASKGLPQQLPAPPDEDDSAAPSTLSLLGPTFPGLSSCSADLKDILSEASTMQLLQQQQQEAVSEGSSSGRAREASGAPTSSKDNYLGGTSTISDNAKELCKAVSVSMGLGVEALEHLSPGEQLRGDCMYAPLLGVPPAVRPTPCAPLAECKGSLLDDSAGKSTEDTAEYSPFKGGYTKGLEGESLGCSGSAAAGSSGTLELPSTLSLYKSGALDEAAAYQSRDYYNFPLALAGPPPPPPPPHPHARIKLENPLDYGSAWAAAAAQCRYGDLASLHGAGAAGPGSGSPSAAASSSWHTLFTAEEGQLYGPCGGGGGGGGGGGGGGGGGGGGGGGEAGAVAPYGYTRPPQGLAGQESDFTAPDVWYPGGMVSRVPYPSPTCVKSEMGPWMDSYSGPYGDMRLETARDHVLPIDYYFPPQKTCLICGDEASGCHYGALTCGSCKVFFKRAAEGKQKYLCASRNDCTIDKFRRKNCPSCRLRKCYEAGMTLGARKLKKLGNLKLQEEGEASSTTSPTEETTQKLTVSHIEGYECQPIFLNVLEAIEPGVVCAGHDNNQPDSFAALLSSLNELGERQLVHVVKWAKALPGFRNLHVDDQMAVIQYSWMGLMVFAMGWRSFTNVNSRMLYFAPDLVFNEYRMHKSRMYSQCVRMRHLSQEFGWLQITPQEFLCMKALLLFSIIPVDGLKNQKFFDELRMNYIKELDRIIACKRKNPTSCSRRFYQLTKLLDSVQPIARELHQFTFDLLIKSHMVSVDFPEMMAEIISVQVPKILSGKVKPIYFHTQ
Chain of Estrogen receptor beta (Homo sapiens) (Q92731 whole entry, looked up): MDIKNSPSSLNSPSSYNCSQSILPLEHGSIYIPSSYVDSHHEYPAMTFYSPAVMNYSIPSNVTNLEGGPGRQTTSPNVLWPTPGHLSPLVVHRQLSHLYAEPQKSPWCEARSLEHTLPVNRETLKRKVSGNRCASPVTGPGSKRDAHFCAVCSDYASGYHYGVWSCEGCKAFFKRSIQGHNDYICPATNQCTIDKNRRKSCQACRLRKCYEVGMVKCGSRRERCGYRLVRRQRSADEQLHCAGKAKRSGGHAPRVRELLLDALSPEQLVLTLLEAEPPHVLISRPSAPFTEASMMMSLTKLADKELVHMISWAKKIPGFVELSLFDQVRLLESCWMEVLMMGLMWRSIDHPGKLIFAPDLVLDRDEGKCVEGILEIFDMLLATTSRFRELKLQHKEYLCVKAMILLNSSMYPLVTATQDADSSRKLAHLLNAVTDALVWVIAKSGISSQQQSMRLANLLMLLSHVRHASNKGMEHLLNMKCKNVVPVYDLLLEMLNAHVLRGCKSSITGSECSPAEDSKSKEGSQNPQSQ
Chain of Estrogen receptor (Homo sapiens) (P03372 whole entry, looked up): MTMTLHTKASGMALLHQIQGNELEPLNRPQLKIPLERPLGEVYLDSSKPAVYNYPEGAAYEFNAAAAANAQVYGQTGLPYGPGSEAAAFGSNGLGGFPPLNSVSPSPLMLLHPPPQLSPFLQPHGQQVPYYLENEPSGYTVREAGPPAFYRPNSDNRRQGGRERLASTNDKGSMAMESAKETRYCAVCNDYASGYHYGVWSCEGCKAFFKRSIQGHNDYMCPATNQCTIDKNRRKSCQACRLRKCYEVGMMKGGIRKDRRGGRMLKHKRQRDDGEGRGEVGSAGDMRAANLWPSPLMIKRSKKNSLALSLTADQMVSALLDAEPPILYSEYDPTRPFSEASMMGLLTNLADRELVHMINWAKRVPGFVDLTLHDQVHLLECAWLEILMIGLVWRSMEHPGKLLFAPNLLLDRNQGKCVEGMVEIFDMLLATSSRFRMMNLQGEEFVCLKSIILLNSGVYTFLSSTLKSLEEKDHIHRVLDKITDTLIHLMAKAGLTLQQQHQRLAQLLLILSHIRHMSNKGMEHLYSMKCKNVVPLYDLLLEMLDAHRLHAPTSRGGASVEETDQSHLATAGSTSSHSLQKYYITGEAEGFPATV

SMILES | Potency [1] | Potency [2] | Potency [3] | Potency [4] | outcome [5] | Potency [6] | Potency [7] | Potency [8] | Potency [9] | Potency [10] | Potency [11] | Potency [12] | Potency [13] | Potency [14] | Potency [15] | outcome [16] | outcome [17] | Potency [18] | Potency [19] | Potency [20]
CC(C)C(=O)OCC(C)(C)C(OC(=O)C(C)C)C(C)C (stereo not given) | inactive | inactive | inactive | inactive | inactive | inactive | inactive | inactive | inactive | inactive and 27.3 µM (active) | inactive | inactive | inactive | inactive and 27.3 µM (active) |  |  |  |  |  | 
c1ccc(NNc2ccccc2)cc1 | inactive | inactive |  | 15.4 µM (active) | inactive | inactive |  | inactive | inactive | inactive | inactive | inactive | inactive |  | inactive |  |  |  |  | 
O=Cc1ccco1 | inactive | inactive |  | inactive | inactive | inactive |  | inactive | inactive |  |  | inactive | inactive |  | inactive | inactive | inactive |  |  | 
CC1(C)C(C=C(Cl)Cl)C1C(=O)OC(C#N)c1cccc(Oc2ccccc2)c1 (stereo not given) | inactive | inactive | inactive | inactive | inactive | inactive |  | inactive | inactive | inactive | inactive | inactive | inactive | inactive | inactive | inactive |  |  |  | 
N#CCCCl | inactive | inactive |  | inactive | inactive | inactive |  | inactive | inactive |  |  | inactive | inactive |  | inactive |  | inactive | inactive |  | 
C=C(C)[C@H]1Cc2c(ccc3c2O[C@@H]2COc4cc(OC)c(OC)cc4[C@@H]2C3=O)O1 | inactive | 48.6 nM (active) |  | inactive | inactive | 24.7 µM (active) and inactive |  | inactive | 19.6 nM (active) and 5.45 µM (active) and inactive |  |  | 55.2 nM (active) and 38.6 nM (active) and 47.3 nM (active) | inactive |  |  | inactive |  |  | 31 nM (active) and 19.3 nM (active) and 47.3 nM (active) | inactive
Cc1ccc(N)c(N)c1 | inactive | inactive |  |  | inactive | inactive |  | 1.73 µM (active) and 1.54 µM (active) | 24.4 µM (active) | inactive |  | inactive | inactive |  | inactive |  | inactive | inactive |  | 
C=CC(=O)OCCO | inactive | inactive |  | inactive | inactive |  |  | inactive | 24.7 µM (active) and 27.3 µM (active) | inactive | inactive | inactive | inactive |  | inactive |  | inactive | inactive |  | 
O=C(O)CC[N+](=O)[O-] | inactive | inactive |  | inactive | inactive | inactive | inactive | inactive | inactive |  |  | inactive | inactive |  |  |  |  |  | inactive | inactive
O=[N+]([O-])c1c(Cl)c(Cl)c(Cl)c(Cl)c1Cl | inactive | inactive | inactive | inactive | inactive | inactive and 43.3 µM (active) | inactive | inactive | inactive | inactive | inactive | 60.8 µM (active) and 48.6 µM (active) | inactive | inactive | inactive |  |  |  | 27.2 µM (active) and 27.3 µM (active) | inactive
C#C[C@]1(O)CC[C@H]2[C@@H]3CCC4=CC(=O)CC[C@]4(C)[C@H]3CC[C@@]21C | inactive | inactive |  | inactive | inactive | inactive | inactive | inactive | inactive | inactive | inactive | inactive | inactive |  | inactive | inactive | inactive |  |  | 
CCC(=O)O[C@H]1CC[C@H]2[C@@H]3CCC4=CC(=O)CC[C@]4(C)[C@H]3CC[C@]12C | 43.6 µM (active) | inactive | inactive | inactive | inactive |  | inactive | inactive | 30.6 µM (active) and 18.8 µM (active) |  |  | inactive | 61.1 µM (active) and inactive | 7.7 µM (active) and 9.44 µM (active) |  |  | inactive |  | inactive | 48.6 nM (active) and 47.3 nM (active)
O=C(O)C(F)(F)C(F)(F)C(F)(F)C(F)(F)C(F)(F)C(F)(F)C(F)(F)F | inactive | inactive |  | inactive | inactive | inactive |  | inactive | inactive | inactive |  | inactive | inactive |  | 30.6 µM (active) and 24.3 µM (active) |  | inactive | inactive |  | 
CCc1cccc(CC)c1N(COC)C(=O)CCl | inactive |  | 47 µM (active) | inactive | inactive | 27.3 µM (active) | 59.1 µM (active) | inactive | 26.4 µM (active) |  | 30.6 µM (active) | inactive | inactive | inactive |  |  | inactive | inactive | 23.5 µM (active) and 27.3 µM (active) | inactive
CCCCCCCCC(=O)NCc1ccc(O)c(OC)c1 | inactive | inactive | inactive | inactive | inactive | inactive | inactive | inactive | 12.2 µM (active) and inactive |  |  | inactive | inactive | inactive |  | inactive |  |  |  | 
COC(=O)c1sccc1S(=O)(=O)NC(=O)Nc1nc(C)nc(OC)n1 | inactive | inactive | inactive | inactive | inactive | inactive | inactive | inactive | inactive | inactive | inactive | inactive | inactive | inactive |  |  | inactive |  |  | 
COc1ccc(C=O)cc1 | inactive | inactive | inactive | inactive | inactive | inactive | inactive | inactive | inactive |  |  | inactive | inactive | inactive | inactive |  |  |  |  | 
